PubChem BioAssay (NCI)
Compounds without any hit were thinned out: in the full panel of roughly 79,000, 15% have a hit. Activity calls are given as the source filed them. No stated cut-off is given here; in the data, active means growth inhibition above about 70%; inactive means the rest.

Columns and labels:
[1] = NCI Yeast Anticancer Drug Screen. Data for the rad52 strain (AID 147);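 further: 0% = growth of vehicle-treated control cultures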; conditions: S. cerevisiae rad52 mutant growth inhibition, active compounds read high
Procedure, shortened: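 Read-out: growth inhibition versus vehicle-treated controls. Cells were a DNA repair-deficient yeast strain treated with compounds.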

[2] = NCI Yeast Anticancer Drug Screen. Data for the wt1 strain (AID 149);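 further: 0% = growth of vehicle-treated wt1 cultures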; conditions: S. cerevisiae wt1 strain (SPY 50644) growth inhibition, active compounds read high
Procedure, shortened: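 Using yeast strain wt1, compound-induced growth inhibition was determined against vehicle-treated cultures.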

[3] = NCI Yeast Anticancer Drug Screen. Data for the rad50EPP+ strain (AID 151);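 further: 0% = growth of vehicle-treated control cultures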; conditions: S. cerevisiae rad50 mutant strain, active compounds read high
Procedure, shortened: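 Growth inhibition read against vehicle controls in rad50EPP+ yeast, a strain altered in DNA damage repair, after compound exposure.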

[4] = NCI Yeast Anticancer Drug Screen. Data for the mgt1 strain (AID 153); conditions: S. cerevisiae mgt1 mutant growth inhibition, active compounds read high
Procedure, shortened: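 mgt1 yeast grown with test compound; read-out is growth inhibition versus vehicle-treated cultures.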

[5] = NCI Yeast Anticancer Drug Screen. Data for the mec2-1 strain (AID 157); conditions: S. cerevisiae mec2-1 strain, active compounds read high
Procedure, shortened: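 Yeast mec2-1 mutant treated with compound. Readout: growth inhibition vs vehicle controls.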

[6] = NCI Yeast Anticancer Drug Screen. Data for the rad14 strain (AID 159);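 further: 0% = growth of vehicle-treated control cultures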; conditions: S. cerevisiae rad14 strain growth inhibition, active compounds read high
Procedure, shortened: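 Screen for anticancer potential: a yeast strain altered in DNA damage repair is grown with compound, and reduced growth is quantified against vehicle controls.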

[7] = NCI Yeast Anticancer Drug Screen. Data for the sgs1 mgt1 strain (AID 161);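 further: 0% = growth of cultures given vehicle only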; conditions: S. cerevisiae sgs1 mgt1 strain, active compounds read high
Procedure, shortened: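 Mutant yeast exposed to compound; growth scored against vehicle-only wells.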

[8] = NCI Yeast Anticancer Drug Screen. Data for the CLN2oe strain (AID 163);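 further: 0% = growth of vehicle-only control cultures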; conditions: S. cerevisiae CLN2oe strain, active compounds read high
Procedure, shortened: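 Read-out: yeast growth inhibition, expressed relative to vehicle-only controls. The strain bears an engineered cell-cycle alteration.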

[9] = NCI Yeast Anticancer Drug Screen. Data for the cln2 rad14 strain (AID 165);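 further: 0% = growth equal to vehicle treated cultures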; conditions: S. cerevisiae cln2 rad14 strain, active compounds read high
Procedure, shortened: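 cln2 rad14 yeast strain; compound exposure; growth inhibition read vs vehicle controls.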

[10] = NCI Yeast Anticancer Drug Screen. Data for the bub3 strain (AID 167); conditions: S. cerevisiae bub3 mutant strain, active compounds read high
Procedure, shortened: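 Screening used yeast with an engineered genetic alteration affecting cell cycle control. Compound-exposed cultures were compared with vehicle cultures, and reduced growth was taken as inhibition.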

[11] = NCI Yeast Anticancer Drug Screen. Data for the wt2 strain (AID 169);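 further: 0% = growth of vehicle-treated yeast cultures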; conditions: S. cerevisiae wt2 strain growth inhibition, active compounds read high
Procedure, shortened: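 Read-out: growth inhibition versus vehicle-treated control cultures after compound exposure of the yeast strain.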

[12] = NCI Yeast Anticancer Drug Screen. Data for the mlh1 strain (AID 171);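 further: 0% = growth of vehicle-treated control cultures of the same strain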; conditions: S. cerevisiae mlh1 strain growth inhibition, active compounds read high
Procedure, shortened: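 Read-out: growth inhibition versus vehicle controls. Strain: engineered yeast with a defined DNA repair or cell cycle defect, compound-treated.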

[13] = NCI Yeast Anticancer Drug Screen. Data for the sgs1 strain (AID 173);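 further: 0% = growth of vehicle-only control cultures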; conditions: S. cerevisiae sgs1 mutant, active compounds read high
Procedure, shortened: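 Read-out: yeast growth inhibition relative to vehicle controls, following compound exposure of a strain with a defined DNA repair/cell cycle alteration.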

[14] = NCI Yeast Anticancer Drug Screen. Data for the mlh1 rad18 strain (AID 175); conditions: S. cerevisiae mlh1 rad18 strain growth inhibition, active compounds read high
Procedure, shortened: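 Yeast w/ defined DNA-repair lesions; compound exposure; growth vs vehicle controls → % inhibition.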

[15] = NCI Yeast Anticancer Drug Screen. Data for the rad50 strain (AID 155);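 further: 0% = growth of vehicle-only cultures of the same strain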; conditions: S. cerevisiae rad50 strain growth inhibition, active compounds read high
Procedure, shortened: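 Relative growth inhibition (compound vs vehicle) was measured in yeast with a defined repair-gene alteration.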

[16] = NCI Yeast Anticancer Drug Screen. Data for the rad18 strain (AID 177); conditions: S. cerevisiae rad18 mutant growth inhibition, active compounds read high
Procedure, shortened: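 Readout: growth inhibition vs vehicle controls. Cells: genetically altered yeast strain, DNA repair defect.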

[17] = at 5.0 µM (retest, dose inferred, filed as 0.5)
[18] = at 50.0 µM (retest, dose inferred, filed as 5.0)

Measured: growth inhibition

Cc1cc(C(C)(C)C)c(OCCCN2CCOCC2)c(C(C)(C)C)c1
inactive: [1]; at 1.2 µM -5% | [1]; at 3.7 µM -9% | [1]; at 11.0 µM -14% | [1]; at 33.0 µM -3% | [2]; at 1.2 µM -1% | [2]; at 3.7 µM 0% | [2]; at 11.0 µM -3% | [2]; at 33.0 µM -7% | [2]; at 100.0 µM 62% | [3]; at 1.2 µM 0% | [3]; at 3.7 µM 3% | [3]; at 11.0 µM 3% | [3]; at 33.0 µM 19% | [3]; at 100.0 µM 47% | [4]; at 1.2 µM 0% | [4]; at 3.7 µM -4% | [4]; at 11.0 µM -9% | [4]; at 33.0 µM 4% | [5]; at 1.2 µM -1% | [5]; at 3.7 µM -5% | [5]; [17] -2% | [5]; at 11.0 µM -8% | [5]; at 33.0 µM -4% | [5]; [18] 12% | [5]; at 50.0 µM 59.5% | [6]; at 1.2 µM -2% | [6]; at 3.7 µM -1% | [6]; at 11.0 µM -5% | [6]; at 33.0 µM 15% | [7]; [17] 2% | [7]; [18] -10% | [8]; at 1.2 µM -5% | [8]; at 3.7 µM -4% | [8]; at 11.0 µM -15% | [8]; at 33.0 µM -17% | [9]; [17] -21% | [9]; [18] -81% | [9]; at 50.0 µM 24.3% | [10]; at 1.2 µM -5% | [10]; at 3.7 µM -1% | [10]; [17] -15% | [10]; at 11.0 µM -32% | [10]; at 33.0 µM 6% | [10]; [18] -10% | [11]; at 1.2 µM -2% | [11]; at 3.7 µM -3% | [11]; at 11.0 µM -8% | [11]; at 33.0 µM 9% | [12]; at 1.2 µM 3% | [12]; at 3.7 µM 2% | [12]; at 11.0 µM -3% | [12]; at 33.0 µM -16% | [13]; at 1.2 µM 0% | [13]; at 3.7 µM 0% | [13]; at 11.0 µM 0% | [13]; at 33.0 µM 25% | [14]; [17] -7% | [14]; [18] 48%
active: [1]; at 100.0 µM 96% | [4]; at 100.0 µM 99% | [5]; at 100.0 µM 98% | [6]; at 100.0 µM 99% | [7]; at 50.0 µM 82.2% | [8]; at 100.0 µM 97% | [10]; at 50.0 µM 75.5% | [10]; at 100.0 µM 94% | [11]; at 100.0 µM 98% | [12]; at 100.0 µM 97% | [13]; at 100.0 µM 98% | [14]; at 50.0 µM 83.8%

O/N=C\c1c(O)ccc2ccccc12
active: [1]; at 100.0 µM 72% | [3]; at 100.0 µM 74% | [15]; [18] 74% | [15]; at 100.0 µM 71% | [7]; [18] 74% | [7]; at 50.0 µM 78.8% | [10]; [18] 88% | [10]; at 50.0 µM 75% | [13]; at 100.0 µM 80% | [14]; [18] 89% | [14]; at 50.0 µM 73.2%
inactive: [1]; at 1.2 µM -4% | [1]; at 3.7 µM 0% | [1]; at 11.0 µM 7% | [1]; at 33.0 µM 31% | [2]; at 1.2 µM -2% | [2]; at 3.7 µM -5% | [2]; at 11.0 µM 0% | [2]; at 33.0 µM 5% | [2]; at 100.0 µM 22% | [3]; at 1.2 µM 2% | [3]; at 3.7 µM 10% | [3]; at 11.0 µM 19% | [3]; at 33.0 µM 54% | [4]; at 1.2 µM -4% | [4]; at 3.7 µM 1% | [4]; at 11.0 µM 1% | [4]; at 33.0 µM 7% | [4]; at 100.0 µM 52% | [15]; at 1.2 µM 1% | [15]; at 3.7 µM 3% | [15]; [17] -11% | [15]; at 11.0 µM 10% | [15]; at 33.0 µM 42% | [15]; at 50.0 µM 63% | [5]; at 1.2 µM -1% | [5]; at 3.7 µM 0% | [5]; [17] -2% | [5]; at 11.0 µM 2% | [5]; at 33.0 µM 12% | [5]; [18] 20% | [5]; at 50.0 µM 47.4% | [5]; at 100.0 µM 33% | [7]; [17] -6% | [9]; [17] -4% | [9]; [18] 21% | [9]; at 50.0 µM 10.3% | [10]; at 1.2 µM -4% | [10]; at 3.7 µM 0% | [10]; [17] 19% | [10]; at 11.0 µM 2% | [10]; at 33.0 µM 11% | [10]; at 100.0 µM 27% | [11]; at 1.2 µM -4% | [11]; at 3.7 µM -2% | [11]; at 11.0 µM -7% | [11]; at 33.0 µM 1% | [11]; at 100.0 µM 55% | [12]; at 1.2 µM -3% | [12]; at 3.7 µM -1% | [12]; at 11.0 µM 4% | [12]; at 33.0 µM 22% | [12]; at 100.0 µM 65% | [13]; at 1.2 µM 10% | [13]; at 3.7 µM 30% | [13]; at 11.0 µM -5% | [13]; at 33.0 µM 41% | [14]; [17] 3% | [16]; at 1.2 µM -3% | [16]; at 3.7 µM 0% | [16]; at 11.0 µM 6% | [16]; at 33.0 µM 30% | [16]; at 100.0 µM 69%
